The values that follow come from PubChem BioAssay AID504834 (National Center for Advancing Translational Sciences (NCATS), 2011).

Among all 320,000 compounds or so, about 22,000 (6.9%) were called active. Roughly 27% stayed inconclusive and do not appear here. Only a selection was taken, and actives are over-represented in it overall. Values without a mark were called inactive. Calls follow the shape of the dose curve; as a rule, active = well fitted inhibition curve with a large enough effect; inconclusive = small, poorly fitted or top-dose-only effect, or another doubt; inactive = no such curve, though single readings can be large or run the other way.
% is scaled to controls: 0 for no effect and ±100 for the full control effect; potency is read from the fitted curve at half-maximal effect.

The nature of this assay: Primary qHTS for delayed death inhibitors of the malarial parasite plastid, 96 hour incubation. Conditions: P. falciparum luciferase reporter growth; series mostly up to 28.7 µM; activity change, negative = inhibition: at the top concentration. A digest of the protocol:
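Luminescence readout: decreased luciferase signal marks inhibited growth of reporter-expressing P. falciparum in infected red cells (2% hematocrit, 0.05% parasitemia final), exposed to compound two generations (96 h, 37 C, 5% CO2).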
For the molecule `COc1ccccc1NC(=O)C1=C(C)NC2=C(C(=O)CCC2)C1c1ccc(C)o1` (stereo unspecified), the “activity change, negative = inhibition” value is 17.3%.

Turning to `Cc1ccc(-c2csc(NC(=O)C3=COCCO3)n2)cc1C`, the Potency is 6.57 µM (active).

As for `COc1ccc2nc(N3CCN(C(=O)c4ccc([N+](=O)[O-])o4)CC3)sc2c1`, the Potency was 0.738 µM (active).

As for `CCCCCCC(O)(CCN1CCCCC1)c1ccccc1` (stereo unspecified), the “activity change, negative = inhibition” value was 17.7%.

As to `CC(=O)C(C)n1cnc2scc(-c3ccc(C)cc3)c2c1=O` (stereo unspecified), the “activity change, negative = inhibition” value is -25.2%.

In the case of `Cc1noc(C)c1COc1ccccc1C(=O)N(C)CC(=O)Nc1cccc(F)c1`, the “activity change, negative = inhibition” value is 16.9%.

`CC(=O)NC1(c2cccc(F)c2)CCN(CC(=O)NC(C)C)CC1`: the Potency was 1.85 µM (active).

Turning to `COc1ccc(NC(=O)CN2C(=O)COc3ccc(S(=O)(=O)N4CCOCC4)cc32)cc1`, the “activity change, negative = inhibition” value was -0.78%.

Regarding `CC(=O)Nc1ccc(S(=O)(=O)NCC2CCC(C(=O)NCCc3ccccc3)CC2)cc1` (stereo unspecified), the “activity change, negative = inhibition” value was 17.5%.

On to `CC(Sc1ncnc2c1cnn2-c1ccccc1)C(=O)Nc1ccc(N2CCOCC2)cc1` (stereo unspecified), for which the “activity change, negative = inhibition” value is 52.5%.

Turning to `CN(C)S(=O)(=O)c1cccc(-c2nn(-c3ccccc3)cc2/C=C2\SC(=S)N(CC(=O)O)C2=O)c1`, the “activity change, negative = inhibition” value was -27.3%.

Turning to `COc1cc([N+](=O)[O-])ccc1NC(=O)COC(=O)CCOc1ccc(C)cc1`, the “activity change, negative = inhibition” value was -0.415%.

Turning to `CC1C(=O)Nc2ccccc2N1C(=O)c1c(F)cccc1F` (stereo unspecified), the “activity change, negative = inhibition” value is -2.07%.

As for `COc1ccc(-n2nc3c(N4CCC(C(=O)NCc5ccccc5)CC4)nnc(C)c3c2C)cc1`, the Potency is 13.1 µM (active).

In the case of `COc1cc(C(C(=O)NC2CCCC2)N(Cc2ccccc2)C(=O)c2snc(C(N)=O)c2N)ccc1O` (stereo unspecified), the “activity change, negative = inhibition” value is -1.49%.

Turning to `Cc1ccc2c(c1)C1CN(C)CCC1N2C(=O)c1ccccc1NS(=O)(=O)c1ccc(F)cc1C` (stereo unspecified), the Potency was 9.28 µM (active).

Regarding `CC(=O)NCCC(=O)Nc1nc(-c2ccc3c(c2)OCCO3)cs1`, the “activity change, negative = inhibition” value was 105%.

Regarding `CC(C)(C)C(=O)CN1C2=NCCN2c2ccccc21`, the “activity change, negative = inhibition” value was -4.41%.

`O=C1c2ccccc2C(=O)C1c1ccccc1F`: the “activity change, negative = inhibition” value is -0.389%.

For `O=C(O)CCC(=O)Nc1ccc(OCC2CCCO2)cc1` (stereo unspecified), the “activity change, negative = inhibition” value is 0%.

As to `O=C(Nc1nnc(SCc2c(Cl)cccc2Cl)s1)c1cccc([N+](=O)[O-])c1`, the “activity change, negative = inhibition” value was 1.35%.

As for `O=C(OCc1nnc(-c2ccccc2)o1)c1cc(=O)[nH]c2ccccc12`, the “activity change, negative = inhibition” value is 10.2%.

Regarding `O=C(CCc1nc2sc3c(c2c(=O)[nH]1)CCCC3)NCC(=O)Nc1ccccc1Br`, the “activity change, negative = inhibition” value was 13.4%.

Consider `CCNC(=S)N(CCN(CC)CC)Cc1cc2cc3c(cc2[nH]c1=O)OCCO3`, for which the “activity change, negative = inhibition” value is -17.8%.

Consider `O=C(COC(=O)CCCN1C(=O)c2cccc3cccc(c23)C1=O)NC1CCS(=O)(=O)C1` (stereo unspecified), for which the “activity change, negative = inhibition” value is 30.8%.

With `COc1cccc(/C=C2\C=C(c3ccc(C)cc3)OC2=O)c1OC(C)=O`, the “activity change, negative = inhibition” value is 32.9%.

In the case of `COc1cc(NC(=O)CCS(=O)(=O)c2ccc3c(c2)oc(=O)n3C)cc(OC)c1`, the Potency was 1.47 µM (active).

As to `O=C(CN1CCN(C(=O)c2cccc(F)c2)CC1)Nc1ccccc1F`, the “activity change, negative = inhibition” value is 43.4%.

In the case of `O=C1[C@@H]2C(c3cccnc3)=NO[C@@H]2C(=O)N1c1ccc(Cl)cc1Cl`, the “activity change, negative = inhibition” value was 33.2%.

In the case of `Cc1ccc(CNC(=O)C(=O)c2cn(CC(=O)N3CCOCC3)c3ccccc23)cc1`, the “activity change, negative = inhibition” value was 41.8%.

For `CCC(C)NC(=O)c1c(N)n(/N=C/c2cccs2)c2nc3ccccc3nc12` (stereo unspecified), the Potency was 10.4 µM (active).

For the molecule `NS(=O)(=O)c1ccc(CNC(=O)c2cccc(Oc3ccccc3)c2)cc1`, the “activity change, negative = inhibition” value was 4.38%.

Regarding `CC(C)(C)c1ccccc1NC(=O)CN1C(=O)NC2(CCCC2)C1=O`, the “activity change, negative = inhibition” value was 18%.

For `COc1ccc(CN2C3CCCC2CC(NC(=O)c2cccc(F)c2)C3)cc1` (stereo unspecified), the “activity change, negative = inhibition” value is -95.4%.

Consider `COc1cc(C)c(C)cc1S(=O)(=O)N1CCCc2ccccc21`, for which the “activity change, negative = inhibition” value is -9.05%.

For `Cc1ccc(-c2csc(NC(=O)c3cnccn3)n2)cc1C`, the “activity change, negative = inhibition” value was -3.59%.

In the case of `CCCCSc1nc2c(c(=O)n1CC)SC(C)C2` (stereo unspecified), the “activity change, negative = inhibition” value is -41.8%.

As for `CCc1cccc(C)c1NS(=O)(=O)c1cc(Br)cnc1N`, the “activity change, negative = inhibition” value was 19.6%.

In the case of `COc1ccc(C2NC(=O)N(C)C(C)=C2[N+](=O)[O-])cc1` (stereo unspecified), the “activity change, negative = inhibition” value is 86.1%.

Turning to `N#Cc1ccc(S(=O)(=O)NCC(=O)OCC(=O)NCCc2ccccc2)cc1`, the “activity change, negative = inhibition” value was 0.639%.

Turning to `Cc1ccc(NC(=O)CSc2nnc(COc3ccccc3C)o2)cc1`, the “activity change, negative = inhibition” value is -34.1%.

In the case of `CC1(C)CC(=O)c2ccc(O)cc2O1`, the “activity change, negative = inhibition” value is 31%.

As for `CCCc1cc(=O)oc2c(C)c(O)c(CN3CCCCC3)cc12`, the Potency is 2.08 µM (active).

Consider `FC(F)(F)C1CCCN(c2nsc3ccccc23)C1` (stereo unspecified), for which the “activity change, negative = inhibition” value is -53.7%.

Regarding `COC(=O)c1ccc(Nc2ncnc3sccc23)cc1`, the “activity change, negative = inhibition” value is 38%.

For `Cc1ccc(S(=O)(=O)N(CC(=O)NCCSC2CCCCC2)c2ccccc2F)cc1`, the Potency was 1.65 µM (active).

In the case of `Cc1ccc(C(=O)NCCc2nnc(SCC(=O)Nc3cccc(C(=O)O)c3)n2C)cc1`, the “activity change, negative = inhibition” value is 4.52%.

As for `COc1cc(C=O)c(Br)cc1OCC(=O)NCc1ccccc1`, the Potency was 11.7 µM (active).

Consider `O=C(Nc1ccccc1C(=O)N1CCOCC1)c1ccc(CSc2ccccc2)cc1`, for which the “activity change, negative = inhibition” value is -3.39%.

For `CC(C)NC(=O)CSc1nnc(COc2ccccc2Cl)o1`, the “activity change, negative = inhibition” value was -6.92%.

Regarding `Cc1ccc(NC(=S)NCCc2ccc(Cl)cc2)c(C)c1`, the “activity change, negative = inhibition” value was -9.71%.
